Assay outcomes (PubChem BioAssay)
PLK1 PBD inh: inhibitors of human PLK1 polo-box domain binding | AID 720504 | P53350 | Plk1 PBD binding of FITC phosphopeptide, fluorescence polarization | Potency, µM, inactives show max response, negative = inhibition, actives largely listed as inhibitors | 2.8% of 360,000 active; also: series mostly up to about 57 µM; % is scaled to controls: 0 for no effect and ±100 for the full control effect; nearly all actives have a fitted effect of over 65% in size
HP1b binding inh: HP1-beta chromodomain-methylated histone interaction inhibition. P83916. AlphaScreen HP1-beta / biotin-H3K9me3 peptide binding. Potency, µM (titrated, usually from 114 µM), for the others: top-dose activity change, negative = inhibition, actives largely listed as inhibitors. 0.56% of 390,000 active; also: nearly all actives have a fitted effect of over 70% in size
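AlphaScreen: HP1-beta (50 nM) preformed 30 min with biotin-H3(1-18)K9me3 peptide (50 nM) in PBS pH 7.4, 0.01% Tween-20. Compound added for 30 min at RT, then streptavidin donor/nickel chelate acceptor beads (10 ug/mL) for 30 min.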
L3MBTL1 block: inhibitors of human L3MBTL1 | Q9Y468 | AlphaScreen L3MBTL1–H3K9me1 peptide binding | Potency, µM (series often up to 57.1 µM), inactives show at the top dose activity, negative = inhibition, most hits filed as inhibitors | 0.66% of 230,000 active; also: % is scaled to controls: 0 for no effect and ±100 for the full control effect; nearly all actives have a fitted effect of over 60% in size
Target sequence (Q9Y468 whole entry, looked up): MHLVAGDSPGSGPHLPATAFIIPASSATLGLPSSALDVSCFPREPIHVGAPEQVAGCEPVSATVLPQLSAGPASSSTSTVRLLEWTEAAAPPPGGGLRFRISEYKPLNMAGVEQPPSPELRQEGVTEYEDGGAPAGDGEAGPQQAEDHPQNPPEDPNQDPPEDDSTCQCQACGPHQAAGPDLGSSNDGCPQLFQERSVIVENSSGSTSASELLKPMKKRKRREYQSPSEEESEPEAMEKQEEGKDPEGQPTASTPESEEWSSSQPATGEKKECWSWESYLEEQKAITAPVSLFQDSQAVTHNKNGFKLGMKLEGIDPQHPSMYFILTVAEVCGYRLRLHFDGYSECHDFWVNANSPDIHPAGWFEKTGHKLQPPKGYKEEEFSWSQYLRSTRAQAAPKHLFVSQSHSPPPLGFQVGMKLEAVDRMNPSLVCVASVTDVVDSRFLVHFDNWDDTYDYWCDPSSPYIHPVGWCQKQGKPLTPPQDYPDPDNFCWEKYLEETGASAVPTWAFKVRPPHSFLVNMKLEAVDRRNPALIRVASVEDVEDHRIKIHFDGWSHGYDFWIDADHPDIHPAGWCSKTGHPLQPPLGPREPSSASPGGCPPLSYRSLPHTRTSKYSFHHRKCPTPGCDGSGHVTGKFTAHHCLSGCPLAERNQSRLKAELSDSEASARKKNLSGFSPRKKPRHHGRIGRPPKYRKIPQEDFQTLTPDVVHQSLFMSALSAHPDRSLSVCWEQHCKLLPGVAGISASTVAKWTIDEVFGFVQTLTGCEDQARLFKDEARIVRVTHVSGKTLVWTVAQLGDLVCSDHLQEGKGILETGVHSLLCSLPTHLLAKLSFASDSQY
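L3MBTL1 50 nM + b-AHA-H3(1-15)K9me1 75 nM, 30 min RT; compound added, 30 min RT; streptavidin donor/Ni-chelate acceptor beads 10 ug/mL each final, 30 min RT dark; AlphaScreen read.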
VDR inhibitor: blocks the human vitamin D receptor; P11473; VDR-SRC2-3 peptide fluorescence polarization, 2 h; Potency, µM, for the others: max response, negative = inhibition, most hits filed as inhibitors; 0.93% of 400,000 active; AID 504847; also: % is scaled to controls: 0 for no effect and ±100 for the full control effect
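Compounds are added to VDR with labelled SRC2-3 coactivator peptide and held 2 h at room temperature. Inhibition of the VDR–peptide interaction is then read as a change in fluorescence polarization.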
BAZ2B block: blocks human BAZ2B; Q9UIF8; Potency, µM (top dose mostly 114 µM), inactives show at the top dose activity change, negative = inhibition, usual class: inhibitors; AlphaScreen BAZ2B-H3K14Ac peptide displacement; AID 504333; 4.4% of 360,000 active; also: % is scaled to controls: 0 for no effect and ±100 for the full control effect; nearly all actives have a fitted effect of over 60% in size
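BAZ2B (50 nM) with biotin-H3(5-23)K14Ac peptide (50 nM) in PBS pH 7.4, 0.01% Tween-20, preformed 30 min, then compound 30 min at room temperature; top concentration 110uM. AlphaScreen streptavidin donor/nickel chelate acceptor beads (10 ug/mL final), 20 min dark, signal read.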
JMJD2A Tudor inh: JMJD2A Tudor domain (human) inhibition; O75164; AlphaScreen JMJD2A-Tudor / H3K4me3 peptide binding; Potency, µM (titrated, usually from 114 µM), for inactives: top-dose activity change, negative = inhibition, most hits filed as inhibitors; 4.4% of 390,000 active; AID 504339; also: % is scaled to controls: 0 for no effect and ±100 for the full control effect; nearly all actives have a fitted effect of over 50% in size
* = called active by the depositor; ? = inconclusive; . = no result given; ! = a repeat was not active; [ ] = another dose, or the depositor's remark. This is a sample that favours compounds with a hit; in the whole collection about 6.9% have one here. Calls follow the shape of the dose curve; as a rule, active = well fitted curve in the direction sought with a large enough effect; inconclusive = small, poorly fitted or top-dose-only effect, or another doubt; inactive = no such curve, though single readings can be large; an effect the other way counts as inactive or inconclusive. Potency is read from the fitted curve at half-maximal effect.

SMILES	PLK1 PBD inh	HP1b binding inh	L3MBTL1 block	VDR inhibitor	BAZ2B block	JMJD2A Tudor inh
COc1ccc(/C=C(/C(=O)c2cccs2)N2C=CC=CC2=C(C#N)C#N)cc1	6µM*	-12%	0%	?	-34%	?
N#Cc1c(NC(=O)c2cccnc2)sc2c1CCC2	-20%	?	.	-3%	-30%	-16%
CC(=O)Oc1ccc(N2C(=O)C3C(C2=O)C(C(=O)c2ccc(Cl)cc2)N2CCCC32)cc1 (stereo not drawn)	24µM*	?	5%	-5%	-32%	45µM*
COc1cc(/C=N/NC(=O)c2ccccc2O)ccc1OCC(=O)Nc1ccccc1	?	58%	5%	-16%	79µM*	-24%
Cn1c(-c2ccccc2)c(C(=O)CCl)c2ccccc21	?	80%	39%	71µM*	17%	25%
CCOc1ccc(NC(=O)Cn2cc(C(=O)c3ccc(C)c(C)c3)c(=O)c3cc4c(cc32)OCCO4)cc1	.	17%	.	8%	-4%	-14%
C#CCOCCOCCOCCNc1nc(N2CCN(C(=O)[C@H](CCCCN)n3cc(CCCC)nn3)CC2)nc(N2CCN(C(=O)[C@H](Cc3ccc(O)cc3)n3cc(CCO)nn3)CC2)n1	?	-19%	9%	-7%	?	79µM*
Cc1ccc(S(=O)(=O)c2cnc3cc(C)nn3c2N)cc1	-5%	21%	-18%	12%	1%	-15%
Cc1cc(C)cc(OCC(=O)NNC(=O)CC(C)c2ccccc2)c1 (stereo not drawn)	-6%	.	.	.	.	.
COC(=O)/C=C1\N/C(=N\c2nc(C)cc(C)n2)N(c2ccc(Cl)cc2)C1=O	-15%	8%	-1%	-18%	-8%	20µM*
Cc1ccc(CNC(=O)C2CCCN(S(=O)(=O)c3cn(C)cn3)C2)cc1 (stereo not drawn)	.	?	.	5%	-3%	-22%
CNC(=O)c1ccc2nc(-c3ccco3)c(-c3ccco3)nc2c1	.	18µM*	.	?	.	18µM*
CC(=O)c1ccc(NC(=O)C2=CC(c3ccco3)=NS(=O)(=O)N2C)cc1	-16%	21%	.	0%	-34%	-24%
Cc1ccc(-c2nn(-c3ccccc3)cc2C(=O)Nc2cccc(S(=O)(=O)NC3=NCCC3)c2)cc1	-18%	.	.	.	.	.
CC(C)S(=O)(=O)c1oc(-c2ccc(F)cc2)nc1S(=O)(=O)c1ccccc1	.	65%	.	?	-4%	-3%
Cc1cc(Br)ccc1NC(=O)c1cn(C2CCCC2)c(=O)c2c1c1ccccc1n2C	.	43%	.	-2%	1%	3%
O=c1/c(=C/c2ccc(O)c([N+](=O)[O-])c2)sc2nc3ccccc3n12	?	?	-9%	17%	?	45µM*
COc1ccc(NC(=O)CSc2nccn2Cc2ccco2)cc1	-4%	-10%	.	2%	-24%	-28%
O=C1NC(=S)SC1=C1CCCC1	?	1%	.	-10%	32µM*	?
N#Cc1c(C(F)(F)F)cc(-c2ccccc2)nc1SCC(=O)Nc1sc2c(c1C#N)CCC2	30µM*	-11%	-2%	-4%	0%	-10%[11.4 µM]
COCCn1c(NC(=S)NC(=O)C2CC2)cc(=O)[nH]c1=O	?	12%	-6%	?	?	1µM*
O=C(NCC1CCCO1)C(c1cccs1)N(Cc1ccccc1)C(=O)c1ccc(-c2ccccc2)[nH]1 (stereo not drawn)	7%	?	-21%	-5%	?	?
COc1ccc(C2(O)CN(c3ccccc3)C3=[N+]2CCS3)cc1OC (stereo not drawn)	-1%	28%	-28%	1%	71µM*	-4%
COc1ccccc1-c1nn2c(C3COc4ccccc4O3)nnc2s1 (stereo not drawn)	12µM*	-38%	-5%	71µM*	-23%	-36%
COc1ccc(/C=C/C(=O)Nc2c(C(=O)O)[nH]c3ccccc23)cc1OC	27µM*	-16%	-6%	?	-31%	-15%[11.4 µM]
SMILES	PLK1 PBD inh	HP1b binding inh	L3MBTL1 block	VDR inhibitor	BAZ2B block	JMJD2A Tudor inh
Cc1ccc(S(=O)(=O)NN2CCCCCC2)cc1	0%	.	.	.	.	.
O=C(O)CCc1ccc(-c2ccc(Br)cc2)n1Cc1ccco1	?	-16%	-22%	-11%	50µM*	79µM*
O=C(CN1CCN(S(=O)(=O)c2cc(Cl)ccc2Cl)CC1)Nc1ccc2c(c1)OCCO2	-7%	20%	-9%	12%	-6%	-18%
O=C(CN1CCSCC1)N/N=C/c1ccccc1F	-9%	?	.	-9%	50µM*	3.2µM*
CN(C)c1ccc(CNC(=O)Cc2ccc(NC(=O)N3CCCCc4ccccc43)cc2)cc1	.	-12%	.	16%	45µM*	50µM*
Cc1cc(C)n(-c2nnc(C)n2NS(=O)(=O)c2ccc(F)cc2)n1	-9%	-3%	-7%	0%	?	?
CC(NCc1ccc([N+](=O)[O-])cc1)C1COc2ccccc2O1 (stereo not drawn)	-27%	?	.	-1%	50µM*	7.9µM*
Cc1nc2c(o1)CCc1ccccc1C2N1CCN(C)CC1 (stereo not drawn)	1%	7%	?	-3%	-36%	89µM*!
O=C(NCc1cccn1Cc1ccccc1)Nc1cccc(C(F)(F)F)c1	.	40%	.	17%	-3%	-21%
COCCNCCCOc1ccc(C)cc1Br	-9%	-18%	40%	16%	56µM*	20µM*
Clc1ncc(C#Cc2ccccc2)c2ncncc12	.	6%	.	28µM*	.	-29%
Cc1cc(Cl)ccc1OCC(=O)Nc1c(Cl)ccc2nsnc12	.	21%	.	5%	-14%	3%
CCC(C)Nc1ccc(NC(C)CC)cc1 (stereo not drawn)	-12%	?	?	?	35µM*	40µM*
Cc1cc2c(s1)c1cnn(Cc3cccc(Cl)c3F)c(=O)c1n2C	.	.	.	.	.	-7%
COc1ccc(C(=O)Nc2ccc(NC(=O)c3cccs3)cc2)cc1Cl	3.8µM*	16%	2%	?	6%	?
O=C(NCCCc1ccccc1)c1cc(COc2ccc(F)cc2Cl)on1	30µM*	50%	.	?	35%	?
CCN(CC)C(=O)c1sc2c(c1C)c(=O)n(-c1ccc(Cl)c(Cl)c1)c(=O)n2Cc1cc(=O)n2ccccc2n1	.	81%	.	-7%	8%	-3%
Cc1ccccc1NC(=O)CN1C(=O)C2C3CC(C(Br)C3Br)C2C1=O (stereo not drawn)	4.7µM*	?	-6%	79µM*	-11%	?
CS(=O)(=O)c1ccc(Cl)c(NC(=O)CCCc2nc3ccccc3c(=O)[nH]2)c1	3%	37%	1%	-7%	5%	-1%
CCNC(=S)N/N=C/c1cc(C)n(-c2ccc(Cl)cc2)c1C	-5%	?	-1%	-17%	28µM*	50µM*
Cc1cc(C)nc(NC(=S)NC(=O)c2ccccc2F)n1	-4%	12%	.	6%	.	?
COCC(=O)N1CCC2(CCCN(c3ccc(-c4ccccc4)cc3)C2)CC1	.	.	.	50µM*	.	.
Cc1ccc(CN(Cc2ccco2)C(=O)c2ccc(OCC(C)C)cc2)cc1	.	59%	.	7%	2%	28%
C=CCn1c(C(C)NC(=O)c2ccccc2C)n[nH]c1=S (stereo not drawn)	-2%	44%	-11%	-13%	-4%	7.9µM*
CC1CCN(C(=O)CCNS(=O)(=O)c2ccc(Br)cc2)CC1	-4%	55%	3%	?	-5%	-2%
